# Assay results: PubChem BioAssay AID504329 (Southern Research Specialized Biocontainment Screening …, 2011)
# Hit rate of the full screen: of about 340,000 compounds, about 1,000 (0.29%) were called active. A selection follows. Entries with a potency or affinity are not part of this list. A number with no mark means an inactive call. Rule as the data show it: inconclusive = inhibition above about 27% without an active follow-up result; inactive = below that.
# Assay: NS1A inhibition, H1N1 influenza, cell based functional assay (AID 504329)
# Conditions: percent inhibition, at 12.5 µM, stronger effect = higher value
row,SMILES,inhibition [%]
1,Cc1cc(=O)oc2cc(OCC(=O)N(C)C3CCS(=O)(=O)C3)c(Cl)cc12 (stereo unspecified),-3.85
2,CN(C)/C=C1/C(=O)NC(=O)N(CCNc2ncc(C(F)(F)F)cc2Cl)C1=O,-1.37
3,CN(C)C(=O)CCc1ccc2c3c([nH]c2c1)[C@]1(C)[C@@H](C(=O)N2CCCCC2)C[C@H](CC(=O)NCCN2CCOCC2)C(=O)N1CC3,8.89
4,S=C(NCc1cccs1)NCC1CCCO1 (stereo unspecified),-5.35
5,Cc1ccc(S(=O)(=O)N(C)CCCC(=O)Nc2ccc(C)cc2C)cc1,-2.08
6,Cc1ccc(S(=O)(=O)N(C)CCCC(=O)Nc2cccc3ccccc23)cc1,2.47
7,Cc1ccc(N=Nc2ccc(O)c3ncccc23)cc1,-1.47
8,Cc1ccc(N=Nc2ccc(O)c3ncccc23)cc1C,-4.94
9,Cc1ccccc1N=Nc1ccc(O)c2ncccc12,11.8
10,Oc1ccc(N=Nc2ccccc2C(F)(F)F)c2cccnc12,18.7
11,CCOc1ccc(NC(=O)CN(C)C(=O)CSCc2c(C)noc2C)cc1OCC,-3.36
12,COc1ccc(CC(=O)NNC2=Nc3cccc4cccc2c34)cc1OC,-25.3
13,O=C1c2ccccc2C(=O)N1CCc1nc2ccccc2c(=O)n1Cc1ccco1,-1.09
14,O=C(Cc1ccc(N(CCCl)CCCl)cc1)NC(Cc1ccc(Cl)cc1)C(=O)O (stereo unspecified),-4.27
15,CC(C(=O)NCC1(c2ccccc2)CCOCC1)N1CCOCC1 (stereo unspecified),-3.8
16,C=CCN1C=CC(=CC=C(C#N)C#N)C=C1,4.22
17,CCCCCCN1C=C/C(=C\C=C(C#N)C#N)c2ccccc21,18.4
18,CCN(CC)C(=O)c1nn(Cc2ccccc2)c(=O)c2ccccc12,-5.91
19,Cc1ccc(-n2c(C)cc(C(=S)N3CCOCC3)c2C)cc1C,12.2
20,Cc1cc(C(=S)N2CCOCC2)c(C)n1-c1ccc(F)cc1,1.72
21,O=C(NC1(c2ccccc2)CC1)C1CCC(=O)N(Cc2ccc(Cl)cc2)C1 (stereo unspecified),8.58
22,CC1CCC/C(=N/Nc2ccc([N+](=O)[O-])cc2[N+](=O)[O-])C1 (stereo unspecified),10.6
23,O=[N+]([O-])c1ccc(N/N=C2\CC3CC=CC23)cc1 (stereo unspecified),-1.23
24,CC1C/C(=N\Nc2ccc(S(N)(=O)=O)cc2[N+](=O)[O-])CC(C)(C)C1 (stereo unspecified),8.9
25,O=[N+]([O-])c1ccccc1N/N=C1\CC2CC=CC12 (stereo unspecified),21.6
26,O=C(CN1CCN(S(=O)(=O)c2ccc(Br)cc2)CC1)N/N=C/c1cc([N+](=O)[O-])ccc1Cl,-0.7
